Molecules are shown by their SMILES. Results with a measured potency or affinity are listed apart. Unmarked numbers belong to inactive results. How the calls were made is not given here.

A short description of this test: toxicity toward HepG2 liver cells – cell-based, plate reader, cherry-pick, antagonist series, cytotoxicity control, dose response (AID 743416).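 Further: 0% = neutral control wells and -100% = positive control wells.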 The conditions noted are these: series mostly up to 26 µM; activity change, negative = cytotoxicity: at the top concentration.
Regarding `COc1ccc(-c2cc(C(=O)N3CCCC3)no2)cc1`, the “activity change, negative = cytotoxicity” value was -4.9%.

In the case of `Cc1cc(C(=O)CSc2nnc(N)s2)c(C)n1Cc1cccs1`, the “activity change, negative = cytotoxicity” value was 16.4%.

For `Cc1ccc(-c2nc(-c3ccccn3)no2)cc1[N+](=O)[O-]`, the “activity change, negative = cytotoxicity” value was -5.97%.

Consider `CCOC(=O)c1cn2nc(N3CCCCC3)ccc2n1`, for which the “activity change, negative = cytotoxicity” value is 6.8%.

`COc1cc(SC)ccc1C(=O)Nc1ccc(Cl)cn1`: the “activity change, negative = cytotoxicity” value is -6.17%.

With `Cc1cnc(NC(=O)c2ccc(OCC3CCCO3)cc2)s1` (stereo not given), the “activity change, negative = cytotoxicity” value was -10.7%.

Turning to `COc1ccc(-c2nc(-c3cccs3)no2)cc1`, the “activity change, negative = cytotoxicity” value is 6.08%.

Regarding `CN(c1ccccc1)S(=O)(=O)c1cccc(NC(=O)c2cc(=O)c3ccccc3o2)c1`, the “activity change, negative = cytotoxicity” value was -0.058%.

For `Cc1ccc2nc(-c3ccc(NC(=O)COC(=O)c4ccco4)cc3)sc2c1`, the “activity change, negative = cytotoxicity” value was 9.1%.

Turning to `O=C(CN1C(=O)c2ccccc2S1(=O)=O)c1ccccc1F`, the “activity change, negative = cytotoxicity” value is -6.37%.

As for `OC1CCC(Nc2ccn3nc(-c4cccc(OCc5ccccc5)c4)cc3n2)CC1` (stereo not given), the “activity change, negative = cytotoxicity” value is 17.8%.

Take `Cc1ccnc(NC(=O)c2cccc(S(=O)(=O)N3CCN(c4ccccc4)CC3)c2)c1`: the “activity change, negative = cytotoxicity” value was -8.47%.

On to `CSc1ccc(NC(=O)Nc2cc(C)ccn2)cc1`, for which the “activity change, negative = cytotoxicity” value is -2.93%.

`O=C(O)c1ccc(N/N=C/c2ccc(OC(=O)c3cccc(Cl)c3)cc2)cc1`: the “activity change, negative = cytotoxicity” value was 10.1%.

As for `Cc1ccc(C(=O)Nc2ccc3c(c2)OCCO3)c(Cl)c1`, the “activity change, negative = cytotoxicity” value was -5.88%.

Take `Cc1ccc(-c2nc(-c3ccncc3)no2)c(Cl)c1`: the “activity change, negative = cytotoxicity” value was 59.3%.

As for `O=C(CN1CCOc2ccccc21)NCc1ccc(F)cc1`, the “activity change, negative = cytotoxicity” value is 2.54%.

On to `Cc1cccc(-n2ncc3c(N(C)C4CCCCC4)ncnc32)c1`, for which the “activity change, negative = cytotoxicity” value was -11.7%.

As to `Cc1ccc(C(=O)CN2C(=O)c3ccccc3S2(=O)=O)cc1`, the “activity change, negative = cytotoxicity” value is 17.3%.

Take `Cc1cc(C(=O)COC(=O)c2cccn2C)c(C)n1Cc1ccco1`: the “activity change, negative = cytotoxicity” value is -8.31%.

Take `Cc1ccc(NC(=O)c2cnn(-c3ccccc3)c2C)cc1C`: the “activity change, negative = cytotoxicity” value is 7.86%.

Turning to `COCCn1c(C)cc(C(=O)CSc2nnnn2C2CCCC2)c1C`, the “activity change, negative = cytotoxicity” value is -5.42%.

With `Cn1cccc1C(=O)OCC(=O)Nc1ccc2c(c1)OCCO2`, the “activity change, negative = cytotoxicity” value is 7.53%.

`O=C(c1cc(-c2ccc(Cl)cc2Cl)on1)N1CCOCC1`: the “activity change, negative = cytotoxicity” value is -0.47%.

Turning to `CCCCCc1ccc(-c2ccc(C(=O)O)cc2)nc1`, the “activity change, negative = cytotoxicity” value was 5.11%.

For the compound `COc1cc(NC(=O)c2cccc3c(-c4cnn(C)c4)coc23)cc(OC)c1OC`, the “activity change, negative = cytotoxicity” value was 11.3%.

For `Clc1ccc(-n2ncc3c(N4CCCC4)ncnc32)cc1`, the “activity change, negative = cytotoxicity” value is 2.01%.

For `C=CCNC(=O)c1c(Cl)nc(C)c([N+](=O)[O-])c1C`, the “activity change, negative = cytotoxicity” value was 6.73%.

In the case of `CC(C)(C)c1ccc(C(=O)NCCOc2ccccc2F)cc1`, the “activity change, negative = cytotoxicity” value was -7.22%.

In the case of `CSc1nc2ccc(NC(=O)c3ccccn3)cc2s1`, the “activity change, negative = cytotoxicity” value is -9.16%.

As to `O=C(c1cc(-c2ccc(Cl)cc2Cl)on1)N1CCCC1`, the “activity change, negative = cytotoxicity” value was 1.25%.

As for `FC(F)(F)c1cccc(CC2CN(Cc3ccccc3)Cc3ccccc3N2c2cc(Cl)cc(Cl)c2)c1` (stereo not given), the “activity change, negative = cytotoxicity” value is -1.78%.

For `Cc1c(C)c2ccc(OCC(=O)Nc3nccs3)cc2oc1=O`, the “activity change, negative = cytotoxicity” value is 0.352%.

Consider `Cc1cc(C(=O)COC(=O)c2ccccc2O)c(C)n1CC1CCCO1` (stereo not given), for which the “activity change, negative = cytotoxicity” value was 0.213%.

Take `Cc1cc(C(=O)Nc2ccc(N3CCCCC3)cc2)no1`: the “activity change, negative = cytotoxicity” value was 9.79%.

Consider `COc1ccc(OCC(=O)Nc2nccs2)cc1`, for which the “activity change, negative = cytotoxicity” value is 73.9%.

Take `COc1cc(SC)ccc1C(=O)Nc1ncc(C)s1`: the “activity change, negative = cytotoxicity” value was 3.94%.

In the case of `Cc1c(NC(=O)c2ccc(-c3ccccc3)cc2)cccc1C(=O)O`, the “activity change, negative = cytotoxicity” value was -3.78%.

`Cc1ccc(-c2nnc(-c3ccccc3Br)o2)cc1`: the “activity change, negative = cytotoxicity” value was -3.72%.

As to `CCn1c(C)cc(C(=O)CN2C(=O)c3ccccc3S2(=O)=O)c1C`, the “activity change, negative = cytotoxicity” value is 10.8%.

These data come from PubChem BioAssay.
